For assay [1], the target named is Cytochrome P450 1A2 (Homo sapiens) (UniProt P05177). In words: p450-cyp1a2 (AID 410; calls by dose curve; note: potency is the fitted concentration of half-maximal effect). The method, boiled down: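 Luminescent readout of luciferin formed from Luciferin-ME by human CYP1A2; data normalized against complete inhibition by 57 uM furafylline. Enzyme 20nM, substrate 100uM at Km, 100mM KPO4 buffer, 60 min reaction at room temperature.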
The target in assay [2] is Glucocorticoid receptor (Homo sapiens) (UniProt P04150). In words: GR-GFP Redistribution (AID 450;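 active = compounds whose dose series gives a full or clear partial fitted curve of increased nuclear translocation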; note: potency is the fitted concentration of half-maximal effect). As to conditions: U2OS GR-GFP nuclear translocation, laser cytometry, 2 h.
Chain of Glucocorticoid receptor (Homo sapiens) (P04150 whole entry, looked up, the tested form may be a part): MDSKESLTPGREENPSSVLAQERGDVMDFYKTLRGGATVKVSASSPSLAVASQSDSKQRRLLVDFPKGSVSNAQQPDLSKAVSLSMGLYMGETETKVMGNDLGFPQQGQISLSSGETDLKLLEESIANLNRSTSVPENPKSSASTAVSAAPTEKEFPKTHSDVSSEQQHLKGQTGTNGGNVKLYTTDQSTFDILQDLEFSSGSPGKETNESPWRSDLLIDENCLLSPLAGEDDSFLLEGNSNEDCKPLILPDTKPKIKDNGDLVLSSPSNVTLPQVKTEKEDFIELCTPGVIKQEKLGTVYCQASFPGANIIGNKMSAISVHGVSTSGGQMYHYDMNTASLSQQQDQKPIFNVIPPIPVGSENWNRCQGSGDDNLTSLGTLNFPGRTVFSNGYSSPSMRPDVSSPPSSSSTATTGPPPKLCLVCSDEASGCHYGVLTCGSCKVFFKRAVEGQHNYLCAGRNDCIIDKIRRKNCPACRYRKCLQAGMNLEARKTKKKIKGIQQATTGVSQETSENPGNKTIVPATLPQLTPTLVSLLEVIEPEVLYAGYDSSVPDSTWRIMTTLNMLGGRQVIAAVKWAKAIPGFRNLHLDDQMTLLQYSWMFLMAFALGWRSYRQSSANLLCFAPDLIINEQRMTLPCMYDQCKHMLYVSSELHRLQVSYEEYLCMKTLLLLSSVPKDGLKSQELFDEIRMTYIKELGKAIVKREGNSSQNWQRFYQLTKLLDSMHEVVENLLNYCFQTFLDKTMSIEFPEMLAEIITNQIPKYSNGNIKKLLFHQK
The target is the same in assay [3]. In words: GR-EFC Redistribution (AID 451; calls by dose curve; note: potency is the fitted concentration of half-maximal effect). The conditions noted are these: CHO-K1 GR-EFC translocation, beta-gal luminescence, 2 h. The gist of the method: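 CHO-K1 cells expressing nuclear EA and GR-ED fragments of b-gal; compounds titrated up to 46 uM final, 2 h at 37 C. GR nuclear translocation read as complemented b-gal luminescence after 1 h RT detection.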

The target in assay [4] is Mitogen-activated protein kinase 10 (Mus musculus) (UniProt Q61831). In words: JNK3 AlphaScreen Assay (AID 530; active = well fitted curve in either direction with a large enough effect, not every such curve was filed as active;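 note: kinase came from lysate of stimulated human HepG2 cells; signal reports phosphorylation of biotinylated GST-cJun 1-79 at Ser73 with 10 µM ATP; series mostly up to about 57 µM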). The gist of the method: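 Pre-activated (IL-1β/TNFα) JNK3 in HepG2 lysates phosphorylates biotin-GST-cJun(1-79), 10 uM ATP; anti-phospho-cJun(Ser73) AlphaScreen read at room temperature, pH 7.6 Tris buffer. Compounds pre-incubated 15 min as titrations.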
Assay [5] has as its target 3',5'-cyclic-AMP phosphodiesterase 4B (Homo sapiens) (UniProt Q07343). In words: qHTS Assay for Inhibitors of PDE-IV (AID 607; active = well fitted activation curve with a large enough effect in the main read-out, with a control signal flat, not every such curve was filed as active). The method, boiled down: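 Live HEK293 cells with a modified cyclic nucleotide-gated (CNG) channel report intracellular cAMP via membrane-potential dye fluorescence (ex 535/em 590 nm). Endogenous PDE-IV was targeted. Compounds were tested at up to 22.9 uM final; RO 20-1724 100 uM served as control.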

Assay [6] deals with DNA dC->dU-editing enzyme APOBEC-3G (Homo sapiens) (UniProt Q9HC16). Description: qHTS for inhibitors of Vif-A3G interactions: Validation (AID 588379). The gist of the method:
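HeLa cells stably expressing Vif and A3G-eYFP, 700 cells/well, incubated overnight at 37 deg C, then exposed to compound overnight at 37 deg C. Inhibition of Vif-mediated degradation read as increased yellow fluorescence (Ex 488/Em 500-530) by laser-scanning cytometry.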

Assay [7] relates to Zika virus NS2B-NS3 protease. In words: Primary screen GU AMC qHTS for Zika virus inhibitors (AID 1347154). Note: nearly all actives have a fitted effect of over 70% in size. Note: potency is the fitted concentration of half-maximal effect. The method, boiled down: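 Unlinked Zika NS2B hydrophilic domain–NS3 protease complex at 25 nM in 10 mM Tris-HCl pH 8.0, 0.01% Tween 20, with an AMC peptide substrate. Fluorescence change (340/450 nm) over 15 min at room temperature, normalized to controls, fitted to 4-parameter Hill.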

Assay [8] in a line: Primary qHTS for small molecule stabilizers of the endoplasmic reticulum resident proteome: Secreted ER Calcium Modulated Protein (SERCaMP) assay (AID 1508630). The method, boiled down: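 GLuc-SERCaMP-expressing SH-SY5Y cells, pretreated 16 h with compound, are challenged with thapsigargin to empty ER calcium stores; after 4 h, coelenterazine is added directly to the medium and luminescence is imaged.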

Assay [9] has as its target Cytochrome P450 3A4 (Homo sapiens) (UniProt P08684). In words: qHTS Assay for Activators of Cytochrome P450 3A4 (AID 885). Note: nearly all actives have a fitted effect of over 65% in size. The gist of the method: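 Quantitative HTS format: compounds preincubated with 20nM human CYP3A4 and Luciferin-PPXE substrate at KM, reaction started by NADPH regeneration, stopped after 60 min, luciferase luminescence read 20 min later.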
Assay [10] concerns the target Cytochrome P450 2D6 (Homo sapiens) (UniProt P10635). In words: qHTS Assay for Inhibitors and Substrates of Cytochrome P450 2D6 (AID 891). Note: potency is the fitted concentration of half-maximal effect; nearly all actives have a fitted effect of over 60% in size. The gist of the method:
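Human CYP2D6 (5 nM) with 30 uM Luciferin-ME EGE (at Km) in 100 mM KPO4, compound preincubated 10 min, then NADPH regeneration system for 60 min at room temperature. Luciferin read by luminescence; normalized to 1.43 uM quinidine.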

Assay [11] has as its target Cytochrome P450 2C19 (Homo sapiens) (UniProt P33261). In words: qHTS Assay for Inhibitors and Substrates of Cytochrome P450 2C19 (AID 899). Note: nearly all actives have a fitted effect of over 60% in size. Note: potency is the fitted concentration of half-maximal effect. The gist of the method: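 Signal comes from luciferase acting on luciferin released by CYP2C19-mediated hydroxylation of Luciferin-H EGE, 10uM (KM). Assay mix: 5nM enzyme, 50mM KPO4; 60 min at 37C with NADPH regeneration. Data normalized against 57uM ketoconazole.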

Assay [12] concerns the target Ubiquitin carboxyl-terminal hydrolase 1 (Homo sapiens) (UniProt O94782). Description: Inhibitors of USP1/UAF1: Pilot qHTS (AID 504865). Note: nearly all actives have a fitted effect of over 35% in size. Note: potency is the fitted concentration of half-maximal effect. The gist of the method: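 In 50mM HEPES pH 7.8 containing 0.5mM EDTA, 1mM TCEP, 0.1 mg/ml BSA and 0.01% Tween-20, 1nM USP1/UAF1 is exposed to compound for 15 min, then Ub-Rho (150nM final) is added and fluorescence is read over time.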

Assay [13] deals with Cytochrome P450 3A4 (Homo sapiens) (UniProt P08684). In words: qHTS Assay for Inhibitors and Substrates of Cytochrome P450 3A4 (AID 884). Note: potency is the fitted concentration of half-maximal effect; nearly all actives have a fitted effect of over 50% in size. The method, boiled down:
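20 nM human CYP3A4 with 25 uM Luciferin-PPXE (at KM) in 200 mM KPO4, preincubated 10 min with compound; NADPH regeneration started a 60 min RT reaction. Luciferin detected by luminescence, normalized to 57 uM ketoconazole as full inhibition.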

Unmarked numbers belong to inactive results. Records with an inconclusive call do not appear. Calls of active or inactive are those of the source. Unless noted, calls come from the whole dose curve; as a rule, active = well fitted curve in the direction sought with a large enough effect; inconclusive = small, poorly fitted or top-dose-only effect, or another doubt; inactive = no such curve, though single readings can be large; an effect the other way counts as inactive or inconclusive.

Chain of 3',5'-cyclic-AMP phosphodiesterase 4B (Homo sapiens) (Q07343 whole entry, looked up): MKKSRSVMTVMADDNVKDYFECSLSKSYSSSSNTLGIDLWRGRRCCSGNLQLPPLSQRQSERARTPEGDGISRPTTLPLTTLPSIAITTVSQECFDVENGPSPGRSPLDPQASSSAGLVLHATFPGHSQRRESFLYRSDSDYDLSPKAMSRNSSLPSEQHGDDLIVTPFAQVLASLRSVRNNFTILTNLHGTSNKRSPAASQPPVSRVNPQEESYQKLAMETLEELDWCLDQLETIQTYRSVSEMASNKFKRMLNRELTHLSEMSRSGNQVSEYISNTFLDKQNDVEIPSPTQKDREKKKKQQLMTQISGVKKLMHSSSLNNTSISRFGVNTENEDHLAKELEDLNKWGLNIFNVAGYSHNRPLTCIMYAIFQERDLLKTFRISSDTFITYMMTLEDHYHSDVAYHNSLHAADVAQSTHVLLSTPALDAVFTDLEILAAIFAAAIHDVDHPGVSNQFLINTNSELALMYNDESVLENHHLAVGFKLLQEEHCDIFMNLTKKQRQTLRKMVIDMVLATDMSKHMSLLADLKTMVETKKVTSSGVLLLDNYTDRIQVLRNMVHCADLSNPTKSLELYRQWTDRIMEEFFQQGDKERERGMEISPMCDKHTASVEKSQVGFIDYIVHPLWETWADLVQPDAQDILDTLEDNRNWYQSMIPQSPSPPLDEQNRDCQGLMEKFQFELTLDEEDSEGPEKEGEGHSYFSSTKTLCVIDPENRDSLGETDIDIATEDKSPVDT
Chain of Cytochrome P450 3A4 (Homo sapiens) (P08684 whole entry, looked up): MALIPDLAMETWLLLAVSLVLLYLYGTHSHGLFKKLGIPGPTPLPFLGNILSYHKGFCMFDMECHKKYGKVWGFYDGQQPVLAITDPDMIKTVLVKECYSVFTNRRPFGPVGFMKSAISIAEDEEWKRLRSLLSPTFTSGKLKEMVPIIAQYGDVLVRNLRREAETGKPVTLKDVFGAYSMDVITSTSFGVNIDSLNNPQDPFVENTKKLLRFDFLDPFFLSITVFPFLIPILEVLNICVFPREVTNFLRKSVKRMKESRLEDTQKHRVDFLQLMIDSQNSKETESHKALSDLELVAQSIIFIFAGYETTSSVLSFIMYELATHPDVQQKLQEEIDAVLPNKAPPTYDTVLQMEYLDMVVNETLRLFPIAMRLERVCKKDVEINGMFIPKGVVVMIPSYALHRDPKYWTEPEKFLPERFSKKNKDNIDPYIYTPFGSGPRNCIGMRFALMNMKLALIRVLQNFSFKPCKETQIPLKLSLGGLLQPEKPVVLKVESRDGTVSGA
Chain of Cytochrome P450 2D6 (Homo sapiens) (P10635 whole entry, looked up): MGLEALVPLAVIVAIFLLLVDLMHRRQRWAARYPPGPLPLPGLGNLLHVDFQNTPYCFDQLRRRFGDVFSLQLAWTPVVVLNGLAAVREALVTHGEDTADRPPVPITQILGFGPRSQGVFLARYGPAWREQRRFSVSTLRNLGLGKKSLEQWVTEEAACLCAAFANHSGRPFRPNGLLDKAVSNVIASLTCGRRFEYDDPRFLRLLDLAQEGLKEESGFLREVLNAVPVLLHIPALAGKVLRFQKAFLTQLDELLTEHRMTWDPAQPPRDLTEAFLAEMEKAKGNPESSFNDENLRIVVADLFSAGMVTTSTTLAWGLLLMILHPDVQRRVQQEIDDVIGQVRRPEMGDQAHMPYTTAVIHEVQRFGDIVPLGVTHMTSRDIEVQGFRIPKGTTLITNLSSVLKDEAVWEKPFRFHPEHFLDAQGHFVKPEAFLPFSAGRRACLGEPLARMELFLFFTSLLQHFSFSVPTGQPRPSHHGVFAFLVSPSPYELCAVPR
Chain of DNA dC->dU-editing enzyme APOBEC-3G (Homo sapiens) (Q9HC16 whole entry, looked up): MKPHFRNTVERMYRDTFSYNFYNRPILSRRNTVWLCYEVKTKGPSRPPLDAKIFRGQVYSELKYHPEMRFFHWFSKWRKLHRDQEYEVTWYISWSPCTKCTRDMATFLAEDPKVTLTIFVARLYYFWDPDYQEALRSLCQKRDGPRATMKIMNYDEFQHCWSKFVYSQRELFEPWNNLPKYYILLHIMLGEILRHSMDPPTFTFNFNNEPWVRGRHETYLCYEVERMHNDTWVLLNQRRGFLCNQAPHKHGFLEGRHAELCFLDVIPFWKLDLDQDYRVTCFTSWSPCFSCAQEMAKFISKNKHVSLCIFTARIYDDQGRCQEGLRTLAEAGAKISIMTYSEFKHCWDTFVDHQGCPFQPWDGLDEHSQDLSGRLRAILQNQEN
Chain of Ubiquitin carboxyl-terminal hydrolase 1 (Homo sapiens) (O94782 whole entry, looked up): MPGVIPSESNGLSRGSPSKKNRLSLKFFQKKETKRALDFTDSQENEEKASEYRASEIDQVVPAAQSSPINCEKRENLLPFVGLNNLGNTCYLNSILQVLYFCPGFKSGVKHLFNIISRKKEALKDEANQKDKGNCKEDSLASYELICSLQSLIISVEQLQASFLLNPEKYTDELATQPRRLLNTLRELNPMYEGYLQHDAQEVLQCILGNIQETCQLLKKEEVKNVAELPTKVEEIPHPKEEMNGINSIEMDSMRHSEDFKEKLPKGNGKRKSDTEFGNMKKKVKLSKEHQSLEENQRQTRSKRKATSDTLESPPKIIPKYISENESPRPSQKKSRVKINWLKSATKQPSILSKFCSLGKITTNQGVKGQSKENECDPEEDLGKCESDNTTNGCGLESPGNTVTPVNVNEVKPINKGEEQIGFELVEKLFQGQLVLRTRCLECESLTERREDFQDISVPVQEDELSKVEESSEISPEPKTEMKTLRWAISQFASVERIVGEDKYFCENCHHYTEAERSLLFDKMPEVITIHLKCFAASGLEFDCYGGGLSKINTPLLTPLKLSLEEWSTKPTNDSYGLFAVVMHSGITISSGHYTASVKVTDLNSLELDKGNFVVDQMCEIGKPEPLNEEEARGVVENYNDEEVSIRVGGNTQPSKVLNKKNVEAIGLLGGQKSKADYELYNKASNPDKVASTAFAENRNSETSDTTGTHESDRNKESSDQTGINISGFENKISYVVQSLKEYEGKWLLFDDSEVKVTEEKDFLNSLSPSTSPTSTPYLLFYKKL
Chain of Cytochrome P450 1A2 (Homo sapiens) (P05177 whole entry, looked up): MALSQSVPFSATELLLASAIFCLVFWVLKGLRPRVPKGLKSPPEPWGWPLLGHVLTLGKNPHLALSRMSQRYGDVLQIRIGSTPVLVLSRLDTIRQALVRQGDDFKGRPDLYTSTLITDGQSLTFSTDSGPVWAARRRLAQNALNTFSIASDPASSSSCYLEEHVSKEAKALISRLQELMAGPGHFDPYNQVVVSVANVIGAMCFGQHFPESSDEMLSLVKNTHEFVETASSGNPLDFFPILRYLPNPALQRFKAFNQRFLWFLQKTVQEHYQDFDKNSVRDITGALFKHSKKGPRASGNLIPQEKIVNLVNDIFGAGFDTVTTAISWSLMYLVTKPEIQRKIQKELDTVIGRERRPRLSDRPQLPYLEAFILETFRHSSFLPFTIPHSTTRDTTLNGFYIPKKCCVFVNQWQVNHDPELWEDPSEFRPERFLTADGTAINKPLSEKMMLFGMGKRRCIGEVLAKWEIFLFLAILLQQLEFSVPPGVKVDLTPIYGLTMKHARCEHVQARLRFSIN
Chain of Cytochrome P450 2C19 (Homo sapiens) (P33261 whole entry, looked up): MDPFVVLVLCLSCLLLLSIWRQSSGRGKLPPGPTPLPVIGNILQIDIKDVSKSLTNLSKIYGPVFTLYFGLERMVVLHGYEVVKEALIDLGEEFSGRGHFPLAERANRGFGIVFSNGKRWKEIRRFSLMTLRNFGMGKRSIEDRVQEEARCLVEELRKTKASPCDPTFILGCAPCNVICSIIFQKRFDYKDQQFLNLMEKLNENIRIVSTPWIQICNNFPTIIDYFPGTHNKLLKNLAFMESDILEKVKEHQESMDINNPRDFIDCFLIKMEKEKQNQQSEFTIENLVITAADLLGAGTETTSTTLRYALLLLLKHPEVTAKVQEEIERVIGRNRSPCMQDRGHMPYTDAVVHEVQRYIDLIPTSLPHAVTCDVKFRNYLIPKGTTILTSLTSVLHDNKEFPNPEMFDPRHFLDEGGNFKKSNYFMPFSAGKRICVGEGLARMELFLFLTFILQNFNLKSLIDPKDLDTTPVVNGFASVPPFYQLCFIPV

Turning to `CCOC(=O)C1=C(N)Oc2ccc(Br)cc2[C@@H]1[C@@H](C#N)C(=O)OCC`, the Potency was 0.251 µM (active) in assay [1], over 46 µM in [2] and over 46 µM in [3]. The Potency entry in assay [4], in assay [5], in assay [6], in [7] and in assay [8] was “inactive” throughout.

In the case of `O=C(N/N=C\c1ccccc1O)c1ccccc1O`, the Potency in assay [1] is 0.794 µM (active); in assay [2], over 46 µM; in assay [3], over 46 µM; in assay [10], 7.94 µM (active). The Potency entry in assay [5], in [9], in assay [11], in assay [12], in [7] and in assay [8] was “inactive” in each case.

Regarding `CC1(C)C(=O)NC2=C1C(=O)C(=O)c1ccccc12`, the Potency in [1] was 3.16 µM (active); in assay [2], over 46 µM; in assay [3] it was over 46 µM; in [10], 2.51 µM (active); in assay [12] it was 0.891 µM (active). Further, the Potency entry in [5], in assay [9], in assay [6], in assay [7] and in assay [8] was “inactive” each time.

Turning to `NCCCCCCCCCCNS(=O)(=O)c1cccc2c(Cl)cccc12`, the Potency in assay [1] was 15.8 µM (active); in assay [2], over 46 µM; in [3] it was over 46 µM; in [13] it was 2.51 µM (active); in [10] it was 1.26 µM (active); in assay [11] it was 0.0794 µM (active). For the same compound, the Potency entry in [4], in [9], in [6], in assay [7] and in [8] was “inactive” throughout.

For the compound `COc1ccc(CCCO[C@@H](Cn2ccnc2)c2ccc(OC)cc2)cc1`, the Potency is 0.0158 µM (active) in assay [1], over 46 µM in assay [2] and over 46 µM in assay [3]. The Potency result in [4], in [7] and in assay [8] was “inactive” each time.

On to `O=c1[nH]c2cc(Cl)ccc2c(O)c1-c1cccc(Oc2ccccc2)c1`, for which the Potency in assay [1] was 2.51 µM (active); in assay [2], over 46 µM; in assay [3], over 46 µM; in [10], 6.31 µM (active). The Potency entry in [4], in assay [12], in assay [6], in [7] and in [8] was “inactive” throughout.

As to `N[C@@H](Cc1cc(-c2ccc(Cl)cc2Cl)cc(CP(=O)(O)O)c1O)C(=O)O`, the Potency in assay [1] is 20 µM (active); in [2] it was over 46 µM; in assay [3], over 46 µM; in assay [7], 23.8 µM (active). In addition, the Potency entry in assay [4], in [5], in assay [6] and in assay [8] was “inactive” each time.

`COc1ccccc1N1CCN(CCN2C(=O)c3ccccc3C(C)(C)C2=O)CC1`: the Potency in [1] is 39.8 µM (active); in assay [2] it was over 46 µM; in assay [3], over 46 µM. Besides, the Potency result in assay [5], in [9], in [12], in [6], in [7] and in [8] was “inactive” throughout.

For `O=C(c1c(O)c2ccc(Cl)cc2[nH]c1=O)C1CC1`, the Potency in [1] is 0.0794 µM (active); in assay [2], over 46 µM; in assay [3], over 46 µM. Moreover, the Potency result in assay [5], in assay [9], in assay [12], in assay [7] and in assay [8] was “inactive” in each case.

`Cc1ccc(-c2nn(CC(C)(C)C)c3ncnc(N)c23)cc1`: the Potency in assay [2] and in [3] was over 46 µM throughout. Moreover, the Potency entry in [4], in assay [7] and in [8] was “inactive” each time.

For the compound `COc1ccc(NC(=O)c2ccc(-c3ccc(-c4noc(C)n4)cc3C)cc2)cc1OCCN(C)C`, the Potency in assay [2] and in assay [3] was over 46 µM in each case. Besides, the Potency result in [4], in [9], in assay [6], in assay [7] and in [8] was “inactive” each time.

On to `NC1=NCCCC1`, for which the Potency in assay [2] and in assay [3] was over 46 µM in each case. Moreover, the Potency entry in assay [4], in assay [5], in assay [12], in assay [6], in assay [7] and in assay [8] was “inactive” each time.

The values are drawn from PubChem BioAssay (NCATS).
